Source: PubChem (several laboratories)
CCHFV vOTU inh – CCHFV vOTU protease inhibition; inhibition, % at 11.5 µM; Pep-AMC fluorescence; 370,000 tested, 0.55% active; in the data active means inhibition above about 30%; further: 0% = vehicle wells with enzyme and 100% = no enzyme wells
RecA splice inh – blocks M. tuberculosis RecA intein splicing; P9WHJ3; AID 2221; cell-free RecA intein splicing, fluorescence; 290,000 tested, 0.75% active; inhibition, % (no concentration beside the values); in the data active means inhibition above about 30%; inconclusive means no clear call, values can overlap the other calls;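 further: 0% = vehicle wells and 100% = reference inhibitor control wells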
Target sequence (P9WHJ3 whole entry, looked up, canonical isoform): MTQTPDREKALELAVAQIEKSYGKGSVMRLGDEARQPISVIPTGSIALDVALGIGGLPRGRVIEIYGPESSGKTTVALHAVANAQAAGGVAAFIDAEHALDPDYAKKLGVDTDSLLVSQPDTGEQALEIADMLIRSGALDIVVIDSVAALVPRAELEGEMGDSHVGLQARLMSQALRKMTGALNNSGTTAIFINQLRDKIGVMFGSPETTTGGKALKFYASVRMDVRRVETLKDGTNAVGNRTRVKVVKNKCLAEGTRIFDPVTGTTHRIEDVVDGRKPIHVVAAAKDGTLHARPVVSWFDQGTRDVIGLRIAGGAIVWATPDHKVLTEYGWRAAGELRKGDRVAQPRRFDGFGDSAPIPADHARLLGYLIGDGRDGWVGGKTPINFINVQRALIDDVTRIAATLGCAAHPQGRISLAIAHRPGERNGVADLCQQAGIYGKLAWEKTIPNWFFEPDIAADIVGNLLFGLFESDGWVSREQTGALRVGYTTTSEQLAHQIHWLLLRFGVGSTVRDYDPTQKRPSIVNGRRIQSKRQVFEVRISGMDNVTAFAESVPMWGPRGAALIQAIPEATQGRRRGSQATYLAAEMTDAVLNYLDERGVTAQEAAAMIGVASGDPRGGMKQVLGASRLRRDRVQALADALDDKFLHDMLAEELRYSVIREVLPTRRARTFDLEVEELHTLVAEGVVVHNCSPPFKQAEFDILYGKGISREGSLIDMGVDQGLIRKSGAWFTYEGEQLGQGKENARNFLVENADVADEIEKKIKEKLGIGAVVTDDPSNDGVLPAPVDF
Mtb bLac sens – beta-lactam sensitization of Mtb H37Rv; M. tuberculosis H37Rv growth with meropenem, percent inhibition; inhibition, % at 25 µM; 330,000 tested, 0.27% active;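 further: growth measured after seven days incubation then overnight dye step; 0% = bacteria only wells and 100% = bacteria with antibiotic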
PfHsp40 rescue – rescue of PfHsp40-mediated yeast toxicity; 340,000 tested, 0.68% active; growth rescue, % at 12.5 µM; AID 504582; S. cerevisiae expressing PfHsp40, growth rescue, ATP luminescence; in the data active means growth rescue above about 28%, passing the limit was not always enough; inconclusive means no clear call, values can overlap the other calls;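 further: yeast W303a lacking pdr1 and pdr3 grown in galactose medium; growth measured after three days at 30 °C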
Mtb hypoxia inh – Mtb hypoxia fluorescent reporter inhibition | M. tuberculosis hypoxia-regulated fluorescent reporter, fluorescence | fluorescence inhibition, % (no concentration beside the values) | 300,000 tested, 0.1% active | AID 1159583; in the data active means fluorescence inhibition mostly above about 23%, no sharp cut-off; inactive means mostly below about 17%
GFP chromophore – counter-screen: blocks GFP chromophore formation | shares compounds with RecA splice inh | cell-free GFP chromophore formation, fluorescence | EC50, µM | 2,100 tested, 83% active
Active calls of the source: *; ? = inconclusive; · = no result shown; ! = not active in a repeat. Shown are actives, neighbours in structure and some others; about 1.7% of the full set was active somewhere. Unless noted, how the calls were made is not given here.

SMILES	CCHFV vOTU inh	RecA splice inh	Mtb bLac sens	PfHsp40 rescue	Mtb hypoxia inh	GFP chromophore
O=c1[nH]cc(NCCc2ccccc2)c(=O)[nH]1	-16	52*	-4	1	·	5.5*
COc1ccc(Nc2nc(N3CCCCC3)nc3ccccc23)c(OC)c1	-4	93*	91	-1	3	>38
COc1cccc(NC(=O)N2CCc3ccccc3C2)c1	8	4	1	0	7	·
N#Cc1c(-c2ccccc2)nc(SCC(=O)N2c3ccccc3Sc3ccccc32)[nH]c1=O	33*	44*	-6	6	4	10*
COC(=O)C1=C(C(=O)OC)[N+]2=C3N(C(=O)NC2(C)C)C(CO)C[C@@]32c3ccccc3N(Cc3ccccc3)C12 (stereo partly specified)	·	·	·	·	3	·
c1ccc(Nc2nc(NCc3ccco3)c3ccccc3n2)cc1	-7	38*	97	8	-22	26*
COc1ccc(OC(=O)c2ccncc2)cc1	-3	-3	-9	0	-1	·
CCCCCCCCN1C(=O)[C@@H](CC(=O)NCCC(C)C)C[C@@]2(C(=O)OC)C1=C[C@H](C(C)(C)C)O[C@@H]2C	6	·	·	·	·	·
Nc1nn2c(-c3ccccc3)cc(=O)[nH]c2c1N=Nc1ccc(O)cc1	-8	52*	43	1	9	2*
Oc1cccc(Nc2nc(-c3ccccc3Cl)nc3ccccc23)c1	1	35*	6	0	·	>38
Cc1cccc(Cn2nnc3c2C(=O)c2ccccc2C3=O)c1	3	37*	50	-1	9	9.9*
C=CCOc1c(Br)cc(C=Nn2c(CC)n[nH]c2=S)cc1Br	·	·	·	·	9	·
CCc1nc(SCC(=O)N2CCN(C(=O)c3ccco3)CC2)c2c3c(sc2n1)CCCC3	-3	2	100	0	·	·
O=C(O)C1Nc2c(O)cc(Cl)c([N+](=O)[O-])c2C2C=CCC12 (stereo unspecified)	35*	43*	7	-1	18	13*
Cc1cc(SCc2cc(=O)n3ccsc3n2)nc2ccccc12	-2	0	-1	-1	3	·
Cc1ccc(C2C3C(=O)N(C)C(=O)C3[C@]3(Cc4ccccc4)C(=O)N(Cc4ccccn4)CC(=O)N23)o1 (stereo partly specified)	·	·	·	·	1	·
O=S(=O)(Nc1ccc(-n2cnnn2)cc1)c1ccccc1F	2	·	3	0	6	·
COC(=O)C1=NN(C(C)=O)C2(CC(=O)N(c3cc(C)cc(C)c3)C2=O)C1 (stereo unspecified)	-2	30*	-9	2	16	>38
CCc1oc2ccccc2c1C(=O)c1cc(Br)c(O)c(Br)c1	18	26	-3	259*!	·	18*
Cc1onc(-c2c(Cl)cccc2Cl)c1C(N)=O	-5	·	6	-2	2	·
O=C(NN=Cc1ccncc1)c1cc(C2CC2)nc2ccccc12	·	·	·	·	11	·
CCN(CC)CCN1C(=O)C(O)=C(C(C)=O)C1c1ccccc1[N+](=O)[O-] (stereo unspecified)	17	77*	3	-1	·	7.8*
CC(C)(C)c1ccc(-n2nc(C#N)c(Cl)cc2=O)cc1	8	93*	·	146*	23	2.6*
CC1(C)OC(CC(=O)O)[C@]23COC(C(=O)[C@]4(C)C2CC[C@@]2(C)C(c5ccoc5)OC(=O)C5O[C@]524)C13 (stereo partly specified)	·	·	·	·	4	·
COc1ccc2cc(C3=CC(=O)CC(c4ccc5c(c4)OCO5)C3)ccc2c1 (stereo unspecified)	·	·	·	·	9	·
SMILES	CCHFV vOTU inh	RecA splice inh	Mtb bLac sens	PfHsp40 rescue	Mtb hypoxia inh	GFP chromophore
O=S(=O)(Nc1c(O)ccc2ccccc12)c1ccccc1	-1	93*	10	0	11	2.2*
CCC1=C(OC(=O)N(CC)CC)N2C(=O)OC(=NCCc3c[nH]c4ccccc34)[C@]2(C)C2C1=CCC1C(=O)NC(=O)C12 (stereo partly specified)	·	·	·	·	7	·
COC(=O)[C@]12C[C@H](CC(=O)NCc3cccc(C(F)(F)F)c3)C(=O)N(CCc3ccc(OC)c(OC)c3)C1=C[C@H](C(C)C)O[C@@H]2C1CC1	25	·	·	·	·	·
OC(c1ccc(F)cc1)(c1ccc(F)cc1)C1CCCN1 (stereo unspecified)	·	·	·	·	3	·
O=C1C=CC(=O)N1c1ccc2c(c1)Cc1cc(F)ccc1-2	4	·	·	3	18	·
CC(=NOCC(=O)OC(C)C(=O)Nc1ccc(C(N)=O)cc1)c1ccc2c(c1)OCO2 (stereo unspecified)	·	·	·	·	8	·
NC(=O)/C(N=Nc1ccccc1)=N/Nc1ccccc1	20	2	73	-1	·	·
CC(O)Cc1cn(-c2cc3cc(C#Cc4ccsc4)ccc3oc2=O)nn1 (stereo unspecified)	·	·	·	·	11	·
O=C1CC(NC(=O)C(F)(F)F)=NN1c1ccccc1	18	90*	-4	6	2	16*
COC(=O)c1ccc(C(c2c(C)[nH][nH]c2=O)c2c(C)[nH][nH]c2=O)cc1	-6	95*	5	0	8	1.4*
CCOc1cc(C2CC(=O)N3CN(C4CCCCC4)CSC3=C2C#N)ccc1O (stereo unspecified)	12	3	2	1	·	·
Cc1[nH][nH]c(=O)c1C(c1ccc(Cl)cc1)c1c(C)[nH][nH]c1=O	8	98*	-2	-1	9	1.3*
CC1=NN(c2ccc(S(=O)(=O)O)cc2C)C(=O)C1	11	91*	6	-2	4	18*
CCOC(=O)c1sc(N(Cc2ccccc2)C(=O)CCl)nc1C	12	88*	0	-1	6	3.1*
CN1CCN(C(c2ccc(Br)cc2)c2cc(Cl)c3cccnc3c2O)CC1 (stereo unspecified)	23	74*	14	21	·	9.8*
CCOC(=O)CNc1nnc(SCC(=O)OCC)[nH]c1=O	8	41*	-10	-1	·	6.3*
Cc1ccccc1-n1ncc2c([N+](=O)[O-])cc([N+](=O)[O-])cc21	-8	85*	99	0	·	5.8*
CC1(C)[N+]([O-])=C2C(=NO)c3ccccc3C2=[N+]([O-])C1(C)C	·	·	·	·	12	·
C=C(C)COc1ccc(-c2[nH]ncc2-c2ccc(OC)c(OC)c2)c(O)c1	9	1	-5	1	·	·
Cc1[nH]nc2c1C1(CCOCC1)C(C#N)=C(N)O2	·	78*	-8	1	6	13*
COC(=O)C1=C(c2c(C)noc2C)CC2CCC1N2C(=O)NCc1ccc2c(c1)OCO2 (stereo unspecified)	·	·	·	·	8	·
N#CC(C#N)=C(C#N)c1ccc(Nc2ccccc2)cc1	-3	52*	11	0	6	4.6*
O=S(=O)(c1ccc(Cl)c(Cl)c1)c1snnc1-c1ccccc1	·	80*	·	6	21	1.3*
CC(C)c1nnc(NC(=O)CCS(=O)(=O)c2nc(-c3cccs3)cc(C(F)(F)F)n2)s1	13	32*	7	0	19	>38
COCCn1c(N)c(C(=O)NCc2cccs2)c2nc3ccccc3nc21	-40	62*	6	0	8	>38
O=C(O)c1cccc2c1C(=O)c1ccccc1C2=O	10	-3	3	0	-12	·
Cn1c(=O)c([N+](=O)[O-])c(Cl)c2ccccc21	-9	56*	·	0	10	11*
CCN(CCN(C)C)C(=O)c1ccc2c(c1NCCO)C(=O)c1ccccc1C2=O	1	48*	8	0	11	?
CSc1nc(-c2ccc(Cl)cc2)nn1C(=O)c1ccccc1	-14	4	-3	0	0	·
